This note sets out measurements from ChEMBL document CHEMBL3988442, “University of Dundee, Small-Polar-MMV Screening Library” (2021).

Holding throughout (set-up): scale not given: direction of the effect not stated beside the values
Assay [1] has as its target Protein translocase subunit SecA (Escherichia coli (strain K12)) (UniProt P10408). The assay is described as follows: Assay to Identify E. coli SecA ATPase Inhibitors. Type of assay: functional. The note with it: 30 µM.
In assay [2] the target is T1, Ubiquitin-activating enzyme e1, putative (Leishmania donovani (strain BPK282A1)) (UniProt E9BSI1).
T1 sequence (whole entry): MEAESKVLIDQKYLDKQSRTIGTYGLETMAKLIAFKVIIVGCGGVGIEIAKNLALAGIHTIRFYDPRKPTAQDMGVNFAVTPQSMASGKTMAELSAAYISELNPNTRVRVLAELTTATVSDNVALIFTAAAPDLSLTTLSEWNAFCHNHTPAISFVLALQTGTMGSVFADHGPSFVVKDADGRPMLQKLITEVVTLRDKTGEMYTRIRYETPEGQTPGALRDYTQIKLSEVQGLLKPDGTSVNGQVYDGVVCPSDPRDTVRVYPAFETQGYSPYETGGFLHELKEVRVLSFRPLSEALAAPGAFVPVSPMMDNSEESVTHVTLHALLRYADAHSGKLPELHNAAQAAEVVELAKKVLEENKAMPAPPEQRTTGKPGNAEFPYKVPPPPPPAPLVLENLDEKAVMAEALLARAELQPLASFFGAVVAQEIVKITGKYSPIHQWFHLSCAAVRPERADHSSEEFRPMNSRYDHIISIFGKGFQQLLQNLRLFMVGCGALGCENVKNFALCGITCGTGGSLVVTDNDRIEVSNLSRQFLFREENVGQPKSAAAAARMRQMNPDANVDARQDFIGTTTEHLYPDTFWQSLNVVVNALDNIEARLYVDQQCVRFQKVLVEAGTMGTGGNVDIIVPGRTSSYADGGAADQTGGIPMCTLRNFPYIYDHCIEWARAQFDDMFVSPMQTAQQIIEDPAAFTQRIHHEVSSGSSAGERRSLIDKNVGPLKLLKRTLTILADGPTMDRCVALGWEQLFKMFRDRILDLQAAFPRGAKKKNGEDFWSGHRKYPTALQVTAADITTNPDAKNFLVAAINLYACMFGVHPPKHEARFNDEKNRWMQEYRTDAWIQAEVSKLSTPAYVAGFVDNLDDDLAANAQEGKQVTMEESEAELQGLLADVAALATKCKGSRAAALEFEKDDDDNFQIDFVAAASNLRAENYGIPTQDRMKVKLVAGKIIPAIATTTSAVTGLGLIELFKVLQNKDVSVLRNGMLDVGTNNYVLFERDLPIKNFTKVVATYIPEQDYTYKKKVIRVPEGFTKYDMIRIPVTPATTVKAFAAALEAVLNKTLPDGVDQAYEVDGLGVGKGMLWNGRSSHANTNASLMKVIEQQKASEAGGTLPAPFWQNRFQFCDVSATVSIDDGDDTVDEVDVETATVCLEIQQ
Kind of assay: Leishmania donovani Ubiquitin Activating Enzyme (LdE1). It is filed as functional. The note with it: 30 µM.

Assay [3] concerns the target T2, Aspartate--tRNA(Asp/Asn) ligase (Mycobacterium tuberculosis (strain ATCC 25618 / H37Rv)) (UniProt P9WFW3). Note: in the data most compounds retested in dose-response had high values.
T2 sequence (whole entry): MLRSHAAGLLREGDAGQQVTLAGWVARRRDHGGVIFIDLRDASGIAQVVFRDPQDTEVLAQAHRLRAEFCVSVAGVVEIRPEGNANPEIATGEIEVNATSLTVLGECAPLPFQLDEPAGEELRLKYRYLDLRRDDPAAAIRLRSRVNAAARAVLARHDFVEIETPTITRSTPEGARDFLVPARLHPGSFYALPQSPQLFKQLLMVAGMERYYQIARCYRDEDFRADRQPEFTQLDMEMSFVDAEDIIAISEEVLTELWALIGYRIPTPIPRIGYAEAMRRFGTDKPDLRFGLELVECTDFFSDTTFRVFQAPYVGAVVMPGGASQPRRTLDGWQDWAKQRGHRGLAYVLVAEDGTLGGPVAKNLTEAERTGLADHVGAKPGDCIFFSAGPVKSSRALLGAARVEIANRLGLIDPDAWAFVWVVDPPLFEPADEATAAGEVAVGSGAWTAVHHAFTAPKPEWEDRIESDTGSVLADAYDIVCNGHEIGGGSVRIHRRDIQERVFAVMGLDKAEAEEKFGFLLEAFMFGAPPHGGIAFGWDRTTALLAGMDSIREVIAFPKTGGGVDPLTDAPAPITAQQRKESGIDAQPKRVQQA
The assay is described as follows: Assay for Asp RNA synthetase-1 from Mycobacterium tuberculosis. It is filed as functional. The settings on record: 30 µM.

For assay [4], the target named is AMP-activated protein kinase, AMPK (Homo sapiens) (UniProt P54646+O43741+P54619+Q9UGJ0+Q9Y478+Q13131+Q9UGI9). The assay is described as follows: AMP-dependent Kinase enzyme assay. An in vitro enzyme assay that detects ADP turnover that is directly proportional to AMPK activity. This uses naive AMPK that is activated during the assay with MK-8722. The note with it: 30 µM. It is filed as functional.

Assay [5] concerns the target Sialic acid-binding Ig-like lectin 9 (Homo sapiens) (UniProt Q9Y336). Kind of assay: Hs-Siglec9 ALPHAscreen SOP 20170721. The note with it: 10 µM. On the technique in general: In Alpha technology, singlet oxygen from a donor bead excites a nearby acceptor bead.
In another assay the test system is Trypanosoma cruzi. The assay is described as follows: Trypanosoma cruzi phosphomannomutase and mannose-1-phosphate guanylyltransferase assay. The settings on record: 10 µM. It is filed as functional.
Assay [6] has as its target T3, Arginase-2, mitochondrial (Homo sapiens) (UniProt P78540).
T3 sequence (whole entry): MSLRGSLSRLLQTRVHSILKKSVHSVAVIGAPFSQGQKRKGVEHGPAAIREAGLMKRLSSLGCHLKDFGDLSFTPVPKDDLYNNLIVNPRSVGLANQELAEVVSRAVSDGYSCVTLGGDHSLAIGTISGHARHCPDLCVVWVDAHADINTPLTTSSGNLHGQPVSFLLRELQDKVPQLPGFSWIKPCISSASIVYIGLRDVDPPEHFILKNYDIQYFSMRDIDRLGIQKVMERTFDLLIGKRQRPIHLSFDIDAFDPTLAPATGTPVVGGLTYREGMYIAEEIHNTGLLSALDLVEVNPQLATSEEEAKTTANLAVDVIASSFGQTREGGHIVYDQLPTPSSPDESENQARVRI
The assay is described as follows: in vitro enzyme assay to detect the production of urea directly proportional to the activity of Arginase II. Note: in the data most compounds retested in dose-response had high values. The settings on record: 33.3 µM. It is filed as functional.

Assay [7] concerns the target T4, Proteasome subunit beta (Trypanosoma cruzi) (UniProt O96673).
T4 sequence (whole entry): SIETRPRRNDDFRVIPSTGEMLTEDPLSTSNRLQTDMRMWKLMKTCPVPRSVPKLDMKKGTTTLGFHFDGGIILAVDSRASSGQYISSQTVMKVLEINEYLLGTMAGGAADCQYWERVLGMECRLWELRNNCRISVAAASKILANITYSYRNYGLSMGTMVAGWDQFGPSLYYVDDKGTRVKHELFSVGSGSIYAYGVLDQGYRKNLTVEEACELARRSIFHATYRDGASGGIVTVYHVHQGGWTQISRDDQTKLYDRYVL
The assay is described as follows: Trypanosoma cruzi proteasome chymotrypsin-like activity (TcProtChymo) assay. Note: in the data most compounds retested in dose-response had high values. Type of assay: functional. The note with it: 9.37 µM.

A further assay is filed under the species Homo sapiens. Kind of assay: To identify inhibition of the IFN signalling (Jak-Stat) pathway via expression of an eGFP reporter gene under the control of an IFN-stimulated response element (ISRE) containing MxA promoter. It is filed as functional. The settings on record: 30 µM. For orientation: Reporter assays use an easily measured gene product as a stand-in for the process of interest.

Assay [8] has as its target Shiga toxin 2 (Escherichia coli O157:H7) (UniProt P09385+P09386). Kind of assay: E. coli 0.157:H7 Shiga Toxin SOP - stx2 screening assay. The note with it: 30 µM. Type of assay: functional.
The target of assay [9] is T5, Tyrosyl-tRNA synthetase, putative (Trypanosoma cruzi (strain CL Brener)) (UniProt Q4DSP6).
T5 sequence (whole entry): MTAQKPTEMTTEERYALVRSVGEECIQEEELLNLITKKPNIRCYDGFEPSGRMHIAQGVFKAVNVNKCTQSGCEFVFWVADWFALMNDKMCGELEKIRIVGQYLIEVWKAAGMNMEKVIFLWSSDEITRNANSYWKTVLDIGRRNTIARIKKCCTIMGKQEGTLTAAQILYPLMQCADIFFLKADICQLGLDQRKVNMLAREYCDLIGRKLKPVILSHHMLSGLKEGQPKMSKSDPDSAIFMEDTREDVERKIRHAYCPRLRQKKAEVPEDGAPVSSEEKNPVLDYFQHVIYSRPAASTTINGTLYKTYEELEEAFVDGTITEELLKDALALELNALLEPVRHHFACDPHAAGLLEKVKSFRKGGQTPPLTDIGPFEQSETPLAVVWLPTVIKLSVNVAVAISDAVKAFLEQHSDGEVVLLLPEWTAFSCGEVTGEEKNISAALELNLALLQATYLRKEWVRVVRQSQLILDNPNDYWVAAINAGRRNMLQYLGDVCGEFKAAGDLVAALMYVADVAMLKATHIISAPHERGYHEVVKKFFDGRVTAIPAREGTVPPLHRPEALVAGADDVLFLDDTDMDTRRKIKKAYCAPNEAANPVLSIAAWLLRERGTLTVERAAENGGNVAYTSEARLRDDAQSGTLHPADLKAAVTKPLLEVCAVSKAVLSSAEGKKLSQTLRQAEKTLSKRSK
The assay is described as follows: Trypanosoma cruzi tyrosyl tRNA synthetase (TcYRS) _High Tyrosine SOP. Note: in the data most compounds retested in dose-response had high values. Type of assay: functional. The settings on record: 30 µM.

Assay [10] concerns the target T5, Tyrosyl-tRNA synthetase, putative (Trypanosoma cruzi (strain CL Brener)). Kind of assay: Trypanosoma cruzi tyrosyl tRNA synthetase (TcYRS) SOP. Type of assay: functional. The settings on record: 30 µM.
Assay [11] deals with Chromo domain-containing protein 1 (Saccharomyces cerevisiae (strain ATCC 204508 / S288c) (Baker's yeast)) (UniProt P32657). The assay is described as follows: ScCHD-1 Enzyme Inhibition Assay. Note: in the data most compounds retested in dose-response had high values. Type of assay: functional. The note with it: 30 µM.
Chain of Chromo domain-containing protein 1 (Saccharomyces cerevisiae (strain ATCC 204508 / S288c) (Baker's yeast)) (P32657 whole entry, the tested form may be a part): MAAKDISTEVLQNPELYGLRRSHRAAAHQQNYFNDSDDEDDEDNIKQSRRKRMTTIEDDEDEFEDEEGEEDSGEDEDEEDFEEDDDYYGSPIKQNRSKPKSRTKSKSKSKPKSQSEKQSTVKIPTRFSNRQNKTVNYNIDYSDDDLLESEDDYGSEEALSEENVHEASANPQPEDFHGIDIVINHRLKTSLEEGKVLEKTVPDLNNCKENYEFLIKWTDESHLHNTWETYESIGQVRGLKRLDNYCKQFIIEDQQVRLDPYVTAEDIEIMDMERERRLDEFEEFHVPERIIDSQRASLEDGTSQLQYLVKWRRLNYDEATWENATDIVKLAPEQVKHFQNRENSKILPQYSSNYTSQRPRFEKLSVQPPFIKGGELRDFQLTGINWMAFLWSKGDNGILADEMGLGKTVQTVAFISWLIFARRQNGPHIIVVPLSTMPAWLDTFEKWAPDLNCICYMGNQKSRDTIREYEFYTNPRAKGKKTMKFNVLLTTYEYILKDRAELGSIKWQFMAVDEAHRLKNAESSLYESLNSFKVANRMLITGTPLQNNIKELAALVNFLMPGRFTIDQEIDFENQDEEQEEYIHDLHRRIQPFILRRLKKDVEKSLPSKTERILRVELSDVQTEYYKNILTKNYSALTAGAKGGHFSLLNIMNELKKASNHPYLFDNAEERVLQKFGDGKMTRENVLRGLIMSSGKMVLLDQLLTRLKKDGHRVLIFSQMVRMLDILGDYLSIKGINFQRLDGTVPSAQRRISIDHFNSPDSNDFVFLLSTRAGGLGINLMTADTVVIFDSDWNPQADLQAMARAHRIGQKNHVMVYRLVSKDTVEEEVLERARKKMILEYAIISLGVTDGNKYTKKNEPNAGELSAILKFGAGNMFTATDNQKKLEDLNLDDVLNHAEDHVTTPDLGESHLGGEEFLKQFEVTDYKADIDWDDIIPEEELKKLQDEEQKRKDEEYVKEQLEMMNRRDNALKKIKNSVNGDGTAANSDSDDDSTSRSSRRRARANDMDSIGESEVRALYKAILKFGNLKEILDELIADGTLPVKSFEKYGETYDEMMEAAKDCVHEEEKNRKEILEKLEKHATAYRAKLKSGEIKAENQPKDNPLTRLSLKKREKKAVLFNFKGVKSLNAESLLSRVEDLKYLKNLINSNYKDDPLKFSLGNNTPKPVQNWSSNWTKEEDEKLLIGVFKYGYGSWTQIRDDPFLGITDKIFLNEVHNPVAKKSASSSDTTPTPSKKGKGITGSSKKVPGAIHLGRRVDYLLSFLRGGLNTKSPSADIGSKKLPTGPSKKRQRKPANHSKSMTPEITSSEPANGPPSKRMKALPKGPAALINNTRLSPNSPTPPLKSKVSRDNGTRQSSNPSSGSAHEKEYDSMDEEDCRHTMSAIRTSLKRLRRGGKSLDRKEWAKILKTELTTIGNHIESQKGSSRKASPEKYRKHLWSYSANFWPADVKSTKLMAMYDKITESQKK

Each structure is given as a SMILES string. For some assays here: Results with a measured potency or affinity are listed apart.

Chain of Protein translocase subunit SecA (Escherichia coli (strain K12)) (P10408 whole entry): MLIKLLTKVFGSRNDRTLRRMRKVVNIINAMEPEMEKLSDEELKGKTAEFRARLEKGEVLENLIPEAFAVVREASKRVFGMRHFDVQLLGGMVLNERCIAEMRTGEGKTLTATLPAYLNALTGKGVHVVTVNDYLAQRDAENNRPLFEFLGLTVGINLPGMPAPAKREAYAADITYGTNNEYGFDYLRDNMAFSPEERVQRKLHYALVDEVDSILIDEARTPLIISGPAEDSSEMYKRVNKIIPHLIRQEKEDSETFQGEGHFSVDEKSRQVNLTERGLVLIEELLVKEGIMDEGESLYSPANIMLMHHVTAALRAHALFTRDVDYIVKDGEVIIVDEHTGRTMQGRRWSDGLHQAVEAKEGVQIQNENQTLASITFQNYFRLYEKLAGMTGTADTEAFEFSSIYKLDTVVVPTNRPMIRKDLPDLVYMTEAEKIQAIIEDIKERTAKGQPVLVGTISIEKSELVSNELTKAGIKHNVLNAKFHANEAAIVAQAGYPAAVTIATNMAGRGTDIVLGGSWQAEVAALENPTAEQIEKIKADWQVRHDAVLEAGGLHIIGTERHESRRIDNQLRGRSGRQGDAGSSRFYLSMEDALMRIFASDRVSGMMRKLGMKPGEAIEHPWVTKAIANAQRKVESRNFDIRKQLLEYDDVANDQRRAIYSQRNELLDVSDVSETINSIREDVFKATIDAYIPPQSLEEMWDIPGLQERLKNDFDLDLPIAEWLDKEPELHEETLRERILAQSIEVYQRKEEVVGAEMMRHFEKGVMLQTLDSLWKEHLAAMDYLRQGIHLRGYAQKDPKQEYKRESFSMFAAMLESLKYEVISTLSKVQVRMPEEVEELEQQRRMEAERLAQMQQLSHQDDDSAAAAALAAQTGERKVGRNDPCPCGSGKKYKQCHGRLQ
Chain of Sialic acid-binding Ig-like lectin 9 (Homo sapiens) (Q9Y336 whole entry): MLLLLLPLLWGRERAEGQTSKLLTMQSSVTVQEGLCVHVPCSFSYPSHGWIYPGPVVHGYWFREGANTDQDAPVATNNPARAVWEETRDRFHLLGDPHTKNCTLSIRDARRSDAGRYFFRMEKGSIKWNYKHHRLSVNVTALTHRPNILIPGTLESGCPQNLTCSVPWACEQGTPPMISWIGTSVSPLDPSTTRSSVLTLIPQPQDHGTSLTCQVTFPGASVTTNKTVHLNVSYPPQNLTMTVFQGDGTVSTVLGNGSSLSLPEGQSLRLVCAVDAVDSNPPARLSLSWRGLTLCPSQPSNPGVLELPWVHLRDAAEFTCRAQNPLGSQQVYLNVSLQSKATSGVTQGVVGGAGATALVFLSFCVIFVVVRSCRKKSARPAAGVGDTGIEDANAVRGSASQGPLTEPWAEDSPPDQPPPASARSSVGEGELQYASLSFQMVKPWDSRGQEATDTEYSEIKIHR

For `O=C1[C@H]2CN(CC3CC3)C[C@H]2CN1c1ccsc1`, the Percent Effect in [1] is -6.19%; in assay [2], -2.7%; in assay [3], 1.21%; in assay [4] it was 4.91%; in assay [5], -3.17%; with Trypanosoma cruzi, -2.44%. The Percent Effect in assay [6] was -1.59%; in [7], 6.27%; in the assay filed under Homo sapiens it was -11.2%; in assay [8] it was -5.46%; in assay [9] it was 3.24%; in [10], 0%. Besides, the Percent Effect in assay [11] came out at 5.84%.

Consider `c1cncc(N2CCCC3(CN(Cc4cccs4)CCO3)C2)c1` (stereo not given), for which the Percent Effect was -4.82% in [1]; 8.11% in [2]; 1.48% in assay [3]; -14.4% in assay [4]; -11.3% in assay [5]; -4.2% in the assay on Trypanosoma cruzi. The Percent Effect is -1.59% in assay [6]; 8.12% in [7]; 29.1% in the assay filed under Homo sapiens; 1.28% in [8]; -1.08% in [9]; 5.13% in [10]. In [11], the Percent Effect is -3.66%.

Consider `NCC1(c2cccc(C(F)(F)F)c2)CCOCC1`, for which the Percent Effect in [1] was -1.6%; in assay [2], 5.41%; in assay [3] it was 0.69%; in assay [4], -16.1%; in assay [5], -3.19%; with Trypanosoma cruzi, -0.781%. Besides, the Percent Effect is 25% in assay [6]; 15.6% in assay [7]; 7.66% in the assay listed under Homo sapiens; -1.62% in [8]; 7.92% in assay [9]; 18.3% in [10]. The Percent Effect in assay [11] is 107%.

Turning to `O=C(Cc1cccs1)N1C[C@@H]2OCCN(CC3CCCO3)[C@@H]2C1` (stereo not given in full), the Percent Effect in assay [1] is -3.88%; in [2] it was 0%; in assay [3], -5.27%; in [4], -1.33%; in assay [5] it was 4.51%; in the assay with Trypanosoma cruzi it was -2.58%. Further, the Percent Effect was -0.399% in assay [6]; 15.3% in [7]; 15.2% in the assay listed under Homo sapiens; -19.8% in assay [8]; 2.08% in assay [9]; 6.17% in [10]. Further, in assay [11], the Percent Effect is -0.242%.

With `c1cc(CO[C@@H]2CC[C@H]3[C@H]2OCCN3CC2CCOCC2)ccn1`, the Percent Effect in assay [1] is 1.51%; in [2], 16.2%; in assay [3], 5.55%; in assay [4], 7.58%; in [5], -13.8%; with Trypanosoma cruzi it was -4.79%. The Percent Effect in assay [6] was -0.319%; in [7], 3.51%; in the assay listed under Homo sapiens it was 45.1%; in assay [8], -7.6%; in assay [9] it was 2.16%; in [10], 10.3%. In addition, the Percent Effect in [11] was -9.05%.
